Assay outcomes deposited in PubChem by National Center for Advancing Translational Sciences (NCATS).
JMJD2E inh = blocks human JMJD2E demethylase activity | B2RXH2 | JMJD2E catalytic domain, FDH-coupled NADH fluorescence (FDH is formaldehyde dehydrogenase) | Potency, µM (highest dose often 57.1 µM), most hits filed as inhibitors | actives 1.6% (n = 230,000); further: nearly all actives have a fitted effect of over 50% in size
Target sequence (B2RXH2 1-337 limits assumed): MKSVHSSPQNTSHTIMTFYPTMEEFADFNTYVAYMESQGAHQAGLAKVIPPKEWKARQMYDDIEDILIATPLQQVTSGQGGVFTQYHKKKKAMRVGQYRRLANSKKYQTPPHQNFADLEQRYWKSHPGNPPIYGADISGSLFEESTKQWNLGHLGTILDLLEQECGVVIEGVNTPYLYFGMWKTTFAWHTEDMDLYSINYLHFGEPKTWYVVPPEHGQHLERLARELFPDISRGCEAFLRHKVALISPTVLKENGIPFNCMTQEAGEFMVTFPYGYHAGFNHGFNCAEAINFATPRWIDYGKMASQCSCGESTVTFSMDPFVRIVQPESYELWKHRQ
ALDH1A1 inh = blocks purified human ALDH1A1 activity; P00352; Purified ALDH1A1, NADH fluorescence, propionaldehyde substrate; Potency, µM (top dose mostly 75.3 µM), actives largely listed as inhibitors; actives 7.3% (n = 220,000); AID 1030
HPGD inh = blocks human HPGD enzyme activity; Potency, µM, most hits filed as inhibitors; purified HPGD, NADH fluorescence kinetic, PGE2 substrate; P15428; actives 4.3% (n = 150,000)
Target sequence (P15428 whole entry, looked up): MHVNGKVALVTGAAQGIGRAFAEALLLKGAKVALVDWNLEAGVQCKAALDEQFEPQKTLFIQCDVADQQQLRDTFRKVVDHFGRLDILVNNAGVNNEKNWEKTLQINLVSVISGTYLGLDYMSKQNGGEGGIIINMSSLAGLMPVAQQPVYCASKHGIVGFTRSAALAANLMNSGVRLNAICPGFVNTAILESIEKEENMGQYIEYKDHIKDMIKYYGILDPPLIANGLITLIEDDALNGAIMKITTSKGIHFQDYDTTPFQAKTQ
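20 nM HPGD preincubated 15 min at room temperature with compound in 50 mM Tris-HCl pH 8, 0.01% Tween 20. Started with 1 mM NAD+ and 30 uM prostaglandin E2; NADH fluorescence (360/450 nm) read 5 times over 30-s intervals, last minus first.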
PNC inhibitor = blocks assembly of the perinucleolar compartment; PC3M PTB-GFP, PNC prevalence imaging, 16 h; active compounds read low; activity change (PNC), negative = inhibition, % at 10 µM; actives 3.1% (n = 140,000);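 active means readout at or below -70, meaning at least 70% loss of cells showing the perinucleolar compartment, a nuclear body marking cancer cells; inconclusive means readout between -30 and a set limit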
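Read-out is percentage of cells bearing a perinucleolar compartment, from automated 20x imaging of fixed, Hoechst-stained PC3M PTB-GFP cells. Cells were seeded 4 h, then exposed 16 h to compound (23 nl of library stock) in duplicate plates.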
Hits are given with their value; - = inactive; ? = inconclusive; . = not tested or not shown; [ ] = dose if it differs, or a comment. Only some compounds are listed: those with a hit (about 11% of all), similar ones and a draw of the others. Unless noted, the call rests on the fitted dose curve; in most records, active means well fitted inhibition curve with a large enough effect (not every such curve was filed as active); inconclusive means small, poorly fitted or top-dose-only effect, or another doubt; inactive means no such curve, though single readings can be large or run the other way.

SMILES	JMJD2E inh	ALDH1A1 inh	HPGD inh	PNC inhibitor
O=C(Cc1ccccc1)N1CCN(c2ncccn2)CC1	-	-	.	.
CCCN1C(=O)/C(=C\c2nc3ccccc3c(=O)[nH]2)c2ccccc21	-	4.47µM	.	.
CCOc1ccccc1C1C2C(=O)N(c3ccccc3)C(=O)C2ON1c1ccccc1 (configuration not stated)	-	22µM	-	-
Cc1cc(C(=O)N(C)C)sc1-c1ccccc1	-	-	6.3µM	-
CCSc1nc2ccccc2[nH]1	-	-	-	?
CC(C)(C)CC(C)(C)c1cc(O)c(O)c(CN2CCCCC2)c1	.	?	-	.
O=C(CSc1nnc(-c2ccc(O)cc2)o1)Nc1ccc2c(c1)OCCO2	-	-	-	?
CCOCCCNC(=O)c1ccc2c(c1)ncn2C1CCCC1	-	?	18µM	-
CC(C)c1cc(C(=O)Nc2sc3c(c2C#N)CCC3)no1	-	18µM	?	-
O=C(Nc1sc2c(c1C(=O)c1ccc(Cl)cc1)CCCC2)c1cccnc1	-	20µM	-	-
Cn1nc(-c2ccc(C(=O)Nc3cccc(Cl)c3)cc2)c2ccccc2c1=O	-	-	-	-
COc1ccc(N=C2NC(=O)/C(=C/C=C/c3ccccc3)S2)cc1	-	.	.	.
C/C(=N\Nc1ccccc1)c1c(O)cc(C)oc1=O	-	14.1µM	.	.
Cc1cccc(/C=C/C(=O)c2cc(Br)ccc(=O)c2O)c1	?	20µM	-	-
CN(C)c1ccnc(-c2ccccc2C(F)(F)F)n1	-	-	-	.
CCOCC(=O)Nc1ccc(F)c(F)c1	-	-	28µM	-
COC(=O)C1=C(C)N(CCc2ccc(OC)c(OC)c2)C(=O)C1	-	?	-	-
COc1ccc(/C=N/NC(=O)c2cccnc2)cc1CSc1ccccn1	-	.	.	.
Cn1c(=O)c2ncn(CC(=O)Nc3nc(-c4ccc(Cl)cc4)cs3)c2n(C)c1=O	-	-	.	.
Cc1noc(C)c1-c1cncnc1NCc1cccnc1	.	25µM	.	.
c1cc2c3c(cccc3c1)NC1(CCCCCC1)N2	3.5µM	3.2µM	?	-
Oc1ccc(-c2cn3c(n2)SCC3)cc1O	13µM	6.3µM	2.2µM	-
CCOc1ccccc1CNC(=O)c1cc2oc3ccccc3c2n1C	?	?	?	-
CCOc1ccccc1NC(=O)CN(c1ccc(C)cc1)S(=O)(=O)c1c(C)noc1C	-	-	-	-132
COc1ccc(N2C(=O)CC(N3CCN(C4CCc5ccccc5C4)CC3)C2=O)cc1 (configuration not stated)	-	?	-	-121
SMILES	JMJD2E inh	ALDH1A1 inh	HPGD inh	PNC inhibitor
Cc1ccc(C(C)C)c(OCc2ccc(C(=O)N/N=C/c3ccc(O)c(O)c3)cc2)c1	-	-	?	-124
O=C(NC1=NCCS1)c1cccc2ccccc12	-	-	.	.
COc1ccc(N2CCC(CNS(=O)(=O)c3cccc(C(F)(F)F)c3)C2)cc1 (configuration not stated)	?	8.9µM	-	-
CCCCN(CC)C(=O)Cn1cnc2ccc(S(=O)(=O)N3CCC(C)CC3)cc2c1=O	-	-	-	-
NC(=O)[C@@H]1CCNc2c(I)cc([N+](=O)[O-])cc2C(=O)N[C@@H](CO)C(=O)N[C@@H](Cc2ccc(O)cc2)C(=O)N1	-	-	-	-
CC1Cc2ccccc2N1C(=O)COC(=O)CCc1nc2ccccc2c(=O)[nH]1 (configuration not stated)	-	-	.	.
O=C(CN1CCN(Cc2ccccc2)CC1)Nc1ccc(Cl)cn1	-	?	-	?
CSc1ccccc1-n1nnnc1SCC(=O)Nc1ccccc1C	-	13µM	-	-
N#Cc1ccccc1S(=O)(=O)N1CCN(CC(O)c2ccccc2)CC1 (configuration not stated)	?	-	.	.
Cc1cc(/C=C2/NC(=O)N(Cc3ccccc3F)C2=O)c(C)n1C	?	1.1µM	-	?
CCn1cc(C(=O)NCc2ccccc2Cl)cn1	-	-	31.6µM	?
Cc1cc(-c2nc3cccnc3s2)ccc1NS(=O)(=O)c1ccc2c(c1)OCCO2	?	?	?	-
Cc1ccc(C(=O)CCNc2ccccc2)o1	-	16µM	-	-
CN1C(=O)c2ccc(N3CCCC3)cc2C1=O	-	?	-	-
CCN(CC)CCN(C(=O)Cn1nnc(-c2ccc(C)o2)n1)C(C(=O)NC(C)(C)C)c1cccs1 (configuration not stated)	-	-	.	.
O=C(Nc1ccc2c(c1)OCCO2)c1ccc(Cl)c(S(=O)(=O)N2CCOCC2)c1	-	5µM	-	-
c1ccc(CCc2nn3c(Cc4ccccc4)nnc3s2)cc1	-	8.9µM	11µM	-
COc1ccc(/C=N/NC(=S)NC2CCS(=O)(=O)C2)cc1OC (configuration not stated)	-	-	?	-100.0
COC(=O)c1ccccc1NC(=O)Cn1c(-c2nonc2N)nc2ccccc21	-	-	-	-97.7
CSc1ccccc1NC(=O)CSc1nnnn1-c1ccccc1SC	-	11µM	-	?
O=C(c1c(F)cccc1F)N1CCN(c2ccccc2F)CC1	-	-	-	-82
CC(=O)c1sc(Nc2ccccn2)nc1C	-	20µM	-	?
CCCCC1(C)OC(=O)C(=Cc2c[nH]c3ccccc23)C(=O)O1 (configuration not stated)	-	-	.	.
Clc1ccc(C2CC(c3ccco3)n3ncnc3N2)cc1Cl (configuration not stated)	-	31.6µM	-	-
Cc1cccc(NS(=O)(=O)c2ccc(Cl)c(C(=O)O)c2)c1	.	-	-	.
SMILES	JMJD2E inh	ALDH1A1 inh	HPGD inh	PNC inhibitor
c1ccc(OCc2nnc3n2N=C(c2ccccc2)CS3)cc1	?	10µM	.	.
CC(C)(C)NC(=O)NC(=O)CN1CCCCCCC1	-	?	.	.
C/C(=C\C(=O)C(F)(F)F)Nc1ccc(C(F)(F)F)cc1	-	22µM	-	?
O=C(Nc1ccccc1)C1=C(O)CC(c2ccc(Cl)cc2)N2CCN=C12 (configuration not stated)	-	14µM	-	?
O=C(NCc1ccc2c(c1)OCO2)C1COc2ccccc2O1 (configuration not stated)	-	-	4.5µM	-
Cc1ccc(C2C(C(=O)c3cccs3)=C(O)C(=O)N2c2nnc(C)s2)cc1 (configuration not stated)	-	?	.	.
Cc1ccc(OCCC(=O)Nc2ccc(F)c(Cl)c2)cc1	-	-	-	-
CN1OC2C(=O)N(c3ccccc3)C(=O)C2C1c1ccc(F)cc1 (configuration not stated)	-	8.9µM	.	-
O=C(c1ccc(Cl)c([N+](=O)[O-])c1)N1CCN(Cc2ccc3c(c2)OCO3)CC1	-	19µM	.	.
Clc1ccc(Cl)c(SCCCN2CCNCC2)c1	.	-[13.5 µM]	-	.
COc1ccc(C(O)C2=CCCC2=O)cc1 (configuration not stated)	-	-	-	.
CCOC(=O)C1(Cc2cccc(OC)c2)CCN(Cc2cnc(C)s2)CC1	-	-	.	.
COc1ccc(-c2cc(-c3cc(C)ccc3O)[nH]n2)cc1	-	-	.	.
Cc1ccc(NC(=S)Nc2cc(C(=O)O)ccc2N2CC3CC(C2)c2cccc(=O)n2C3)cc1C (configuration not stated)	-	28µM	.	.
Cc1sccc1/C=N/NC(=O)c1cccc2ccccc12	-	-	-	-103.7
CCOC(=O)c1sc(NC(=O)CCN2C(=O)c3ccccc3C2=O)c(C(=O)OCC)c1C	-	?	-	-
O=C(COc1ccccc1O)N1CCN(C(=O)c2ccco2)CC1	-	-	-	-
